Source: PubChem BioAssay AID493185 (National Center for Advancing Translational Sciences (NCATS), 2011)
A number with no mark means an inactive call. Calls come from the whole dose curve; as a rule, active = well fitted activation curve with a large enough effect; inconclusive = small, poorly fitted or top-dose-only effect; inactive = no such curve, though single readings can be large or run the other way.

Test: Counterscreen for Identifying a Potential Treatment of Ataxia-Telangiectasia: Hit Validation; note: 0% is about no effect
Conditions: cell-free AlphaLISA/AlphaScreen artifact counterscreen, PBS only, no cells; series mostly up to 76.9 µM; activation: at the top concentration
In short: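 Cell-free AlphaLISA counterscreen: compounds (up to 76.7 uM final) in PBS with detection mix of anti-pKAP1 and anti-KAP1 antibodies on donor/acceptor beads plus lysis buffer, incubated 6 hr at 25C before AlphaScreen read.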

First: COc1ccc(C(=O)CSc2nc3ncccc3[nH]2)cc1OC
Second: COc1ccc(-c2cc(C(F)(F)F)c(C#N)c(SCC(=O)O)n2)cc1OC
The “activation” value of the first is lower: -10.8% for the first, 24.6% for the second.

Going from `Oc1ccc(-c2nccc(-c3ccc(F)cc3)n2)cc1` to `CC(=O)Nc1ccc(NC(=O)CSc2nnnn2-c2ccc(F)cc2)cc1`, the “activation” value rises from -7.52% to 2.26%.

First: COc1ccc(NC(=O)C2CC2)cc1OC1CCCC1
Second: CCc1ccc(NC(=O)CNCc2ccc(OC)c(OC)c2)cc1
The “activation” value of the first is higher: 8.2% for the first, -3.28% for the second.

Compared with `CN1C[C@@H]2C(c3ccccc3)C3(c4ccccc4)CC2(C3)[C@H]1c1ccccc1` (stereo partly drawn), `O=C1CN(C(=O)NCC(=O)N[C@H](C(=O)O)c2ccccc2)c2ccccc2N1` is higher in “activation” value: -6.92% for the first, 9.02% for the second.

First: CC1(C)CC2(CCO1)OC(=O)CC2C(=O)Nc1c(Cl)cccc1Cl (stereo not drawn)
Second: CCCN1C2CCCC1CC(NC(=S)Nc1cccc(C)c1C)C2 (stereo not drawn)
The “activation” value of the first is higher: 7.38% for the first, 5.38% for the second.

First: CCOC(=O)NC(C(Cl)(Cl)Cl)S(=O)(=O)c1ccccc1 (stereo not drawn)
Second: O=S(=O)(C/C(=C/CO)S(=O)(=O)c1ccccc1)c1ccccc1
The “activation” value of the first is higher: -9.77% for the first, -12.8% for the second.

Going from `CC(=O)/C(N=Nc1nc2c([nH]1)c(=O)n(C)c(=O)n2C)=C(\C)O` to `C/C=C\C=C/C(=O)Nc1cccc(C2=NOC3(C2)C[C@@H](C(N)=O)N(C(=O)COc2ccc(Cl)cc2)C3)c1` (stereo partly drawn), the “activation” value falls from -10% to -11.5%.

Going from `CN(CCc1ccccn1)C(=O)c1cc(COc2ccc(F)cc2F)on1` to `C=CCSc1nc2ccccc2n1C(=O)/C=C/c1cc(OC)c(OC)c(OC)c1`, the “activation” value falls from 5.26% to 2.26%.

Compared with `S=c1[nH]nc(COc2ccccc2)n1/N=C/c1ccccc1Cl`, `O=C(NC12CC3CC(CC(C3)C1)C2)c1cccc(OC(F)F)c1` is higher in “activation” value: 1.54% for the first, 4.1% for the second.
